Measured values published in PubChem BioAssay AID1159580 (chemical genetic matrix, 2015).
About 2,000 (36%) of roughly 5,500 compounds were called active. Inconclusive results (about 18%) are left out. No stated cut-off is given here; in the data, active means normalized growth mostly below about 0.91 (no sharp cut-off); inconclusive means no clear call, values can overlap the other calls; inactive means mostly above about 0.92. The list shows a part of the results.

Test: chemical genetic growth profiling, strain panel (AID 1159580);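 further: tested at 20 µM; growth read once vehicle control cultures reached saturation at 30 °C; 1 = growth at the plate median or of vehicle wells; lower values mean less growth of the strain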
Details: S. cerevisiae deletion strains, growth OD
[1] = locus YAR019C, strain CDC15, hits give low values
[2] = locus YBL105C, strain PKC1, hits give low values
[3] = locus YBR135W, strain CKS1, hits give low values
[4] = locus YBR136W, strain MEC1, hits give low values
[5] = locus YBR160W, strain CDC28, hits give low values
[6] = locus YDL017W, strain CDC7, hits give low values
[7] = locus YDL028C, strain MPS1, hits give low values
[8] = locus YDL101C, strain DUN1, hits give low values
[9] = locus YDL108W, strain KIN28, hits give low values
[10] = locus YDL132W, strain cdc53, hits give low values
[11] = locus YDL214C, strain PRR2, hits give low values
[12] = locus YDR052C, strain DBF4, hits give low values
[13] = locus YDR054C, strain cdc34, hits give low values
[14] = locus YDR226W, strain ADK1, hits give low values
[15] = locus YDR477W, strain SNF1, hits give low values
[16] = locus YER123W, strain YCK3, hits give low values
[17] = locus YER133W, strain GLC7, hits give low values
[18] = locus YFL009W, strain cdc4, hits give low values
[19] = locus YFL029C, strain CAK1, hits give low values
[20] = locus YFR003C, strain YPI1, hits give low values
[21] = locus YFR019W, strain FAB1, hits give low values
[22] = locus YFR028C, strain CDC14, hits give low values
[23] = locus YGR040W, strain KSS1, hits give low values
[24] = locus YGR052W, strain FMP48, hits give low values
[25] = locus YGR092W, strain DBF2, hits give low values
[26] = locus YHR030C, strain SLT2, hits give low values
[27] = locus YHR079C, strain IRE1, hits give low values
[28] = locus YHR082C, strain KSP1, hits give low values
[29] = locus YHR205W, strain SCH9, hits give low values
[30] = locus YIL147C, strain SLN1, hits give low values
[31] = locus YJL095W, strain BCK1, hits give low values
[32] = locus YJL128C, strain PBS2, hits give low values
[33] = locus YJL157C, strain FAR1, hits give low values
[34] = locus YJR016C, strain ILV3, hits give low values
[35] = locus YJR066W, strain TOR1 (second series), hits give low values
[36] = locus YJR066W, strain TOR1, hits give low values
[37] = locus YKL048C, strain ELM1, hits give low values
[38] = locus YKL067W, strain YNK1, hits give low values
[39] = locus YKL101W, strain HSL1, hits give low values
[40] = locus YKL193C, strain SDS22, hits give low values
[41] = locus YKL203C, strain TOR2, hits give low values
[42] = locus YLR113W, strain HOG1, hits give low values
[43] = locus YLR133W, strain CKI1, hits give low values
[44] = locus YLR403W, strain SFP1, hits give low values
[45] = locus YML070W, strain DAK1, hits give low values
[46] = locus YMR001C, strain CDC5, hits give low values
[47] = locus YMR205C, strain PFK2 (second series), hits give low values
[48] = locus YMR277W, strain FCP1, hits give low values
[49] = locus YNL006W, strain LST8, hits give low values
[50] = locus YNL020C, strain ARK1, hits give low values
[51] = locus YNL161W, strain CBK1, hits give low values
[52] = locus YNL183C, strain NPR1, hits give low values
[53] = locus YNL207W, strain RIO2, hits give low values
[54] = locus YNL222W, strain SSU72, hits give low values
[55] = locus YNL307C, strain MCK1 (second series), hits give low values
[56] = locus YOL078W, strain AVO1, hits give low values
[57] = locus YOL136C, strain PFK27, hits give low values
[58] = locus YOR061W, strain CKA2, hits give low values
[59] = locus YOR119C, strain RIO1, hits give low values
[60] = locus YOR231W, strain MKK1, hits give low values
[61] = locus YOR329C, strain SCD5, hits give low values
[62] = locus YPL031C, strain PHO85, hits give low values
[63] = locus YPL153C, strain RAD53, hits give low values
[64] = locus YPL204W, strain HRR25, hits give low values
[65] = locus YPL209C, strain IPL1, hits give low values
[66] = locus YPL256C, strain CLN2, hits give low values
[67] = locus YPR025C, strain CCL1, hits give low values
[68] = locus YPR106W, strain ISR1, hits give low values
[69] = locus YPR111W, strain DBF20, hits give low values
[70] = strain NNK1, hits give low values
[71] = strain TSCII, hits give low values

Measured: normalized growth

Cc1nnsc1C(=O)Nc1cc(C(F)(F)F)cc(C(F)(F)F)c1
inactive: [1] 0.956 | [2] 0.957 | [3] 0.953 | [4] 0.958 | [5] 0.962 | [6] 0.958 | [7] 0.959 | [8] 0.964 | [9] 0.958 | [10] 0.95 | [11] 0.987 | [12] 0.966 | [13] 0.951 | [14] 0.955 | [15] 0.995 | [16] 1 | [17] 1.01 | [18] 0.948 | [19] 0.958 | [20] 0.955 | [21] 0.987 | [22] 0.964 | [23] 1 | [24] 1.02 | [25] 0.974 | [26] 1 | [27] 0.908 | [28] 1.07 | [29] 0.846 | [30] 0.957 | [31] 0.946 | [32] 0.957 | [33] 1.01 | [34] 0.956 | [35] 0.976 | [36] 1.1 | [37] 0.993 | [38] 0.977 | [39] 0.961 | [40] 0.947 | [41] 1.06 | [42] 0.961 | [43] 0.991 | [44] 0.941 | [45] 0.997 | [46] 0.962 | [47] 0.984 | [48] 0.951 | [49] 0.964 | [50] 0.985 | [51] 0.957 | [52] 1.05 | [53] 0.954 | [54] 0.961 | [55] 0.992 | [56] 0.951 | [57] 0.985 | [58] 0.996 | [59] 1.05 | [60] 1.03 | [61] 0.966 | [62] 1 | [63] 0.989 | [64] 0.99 | [65] 0.961 | [66] 0.864 | [67] 0.967 | [68] 0.948 | [69] 0.943 | [70] 0.925 | [71] 0.954

O=C(NNc1ccccc1F)c1ccno1
inactive: [1] 0.981 | [2] 0.97 | [3] 0.976 | [4] 0.98 | [5] 0.977 | [6] 0.987 | [7] 0.981 | [8] 0.979 | [9] 0.983 | [10] 0.973 | [11] 0.942 | [12] 0.979 | [13] 0.975 | [14] 0.983 | [15] 0.948 | [16] 0.869 | [17] 0.957 | [18] 0.986 | [19] 0.979 | [20] 0.982 | [21] 0.92 | [22] 0.982 | [23] 0.915 | [24] 1.01 | [25] 0.904 | [26] 0.959 | [27] 0.952 | [28] 0.998 | [29] 0.934 | [30] 0.983 | [31] 0.937 | [32] 0.972 | [33] 0.929 | [34] 0.979 | [35] 0.886 | [36] 1.01 | [37] 0.937 | [38] 0.943 | [39] 0.905 | [40] 0.978 | [41] 1.01 | [42] 0.863 | [43] 0.93 | [44] 0.934 | [45] 0.906 | [46] 0.979 | [47] 0.95 | [48] 0.986 | [49] 0.993 | [50] 0.929 | [51] 0.979 | [52] 0.937 | [53] 0.984 | [54] 0.976 | [55] 0.924 | [56] 0.98 | [57] 0.909 | [58] 0.884 | [59] 0.996 | [60] 0.888 | [61] 0.985 | [62] 0.964 | [63] 0.909 | [64] 0.937 | [65] 0.976 | [66] 0.914 | [67] 0.978 | [68] 0.968 | [69] 0.961 | [70] 0.983 | [71] 0.977

Cc1nnsc1C(=O)NNc1c(Cl)cccc1Cl
active: [42] 0.844
inactive: [1] 0.975 | [2] 0.974 | [3] 0.976 | [4] 0.977 | [5] 0.973 | [6] 0.979 | [7] 0.978 | [8] 0.993 | [9] 0.981 | [10] 0.982 | [11] 0.951 | [12] 0.985 | [13] 0.982 | [14] 0.986 | [15] 0.959 | [16] 0.933 | [17] 0.97 | [18] 0.98 | [19] 0.972 | [20] 0.98 | [21] 0.958 | [22] 0.981 | [23] 0.926 | [24] 1.02 | [25] 0.952 | [26] 1.02 | [27] 0.982 | [28] 1.02 | [29] 0.942 | [30] 0.981 | [31] 0.992 | [32] 0.926 | [33] 0.939 | [34] 0.984 | [35] 0.926 | [36] 1.05 | [37] 0.958 | [38] 0.948 | [39] 0.905 | [40] 0.98 | [41] 1.02 | [43] 0.939 | [44] 0.935 | [45] 0.927 | [46] 0.978 | [47] 0.941 | [48] 0.98 | [49] 0.993 | [50] 0.946 | [51] 0.979 | [52] 0.983 | [53] 0.988 | [54] 0.973 | [55] 0.948 | [56] 0.978 | [57] 0.927 | [58] 0.927 | [59] 1.01 | [60] 0.925 | [61] 0.977 | [62] 0.971 | [63] 0.949 | [64] 0.952 | [65] 0.973 | [66] 0.921 | [67] 0.975 | [68] 0.965 | [69] 0.976 | [70] 0.978 | [71] 0.977

Cc1cc(C(=O)NNc2ccc(F)cc2F)no1
inactive: [1] 0.972 | [2] 0.967 | [3] 0.971 | [4] 0.969 | [5] 0.964 | [6] 0.972 | [7] 0.977 | [8] 0.959 | [9] 0.973 | [10] 0.984 | [11] 0.938 | [12] 0.963 | [13] 0.952 | [14] 0.963 | [15] 0.95 | [16] 0.822 | [17] 0.957 | [18] 0.974 | [19] 0.956 | [20] 0.974 | [21] 0.899 | [22] 0.961 | [23] 0.93 | [24] 0.995 | [25] 0.861 | [26] 0.923 | [27] 0.948 | [28] 1.01 | [29] 0.962 | [30] 0.971 | [31] 0.955 | [32] 0.965 | [33] 0.931 | [34] 0.974 | [35] 0.879 | [36] 0.998 | [37] 0.95 | [38] 0.953 | [39] 0.955 | [40] 0.976 | [41] 1.01 | [42] 0.932 | [43] 0.93 | [44] 0.934 | [45] 0.912 | [46] 0.969 | [47] 0.972 | [48] 0.975 | [49] 0.988 | [50] 0.953 | [51] 0.963 | [52] 0.979 | [53] 0.962 | [54] 0.959 | [55] 0.908 | [56] 0.967 | [57] 0.937 | [58] 0.822 | [59] 1.01 | [60] 0.921 | [61] 0.967 | [62] 0.939 | [63] 0.923 | [64] 0.925 | [65] 0.96 | [66] 0.934 | [67] 0.968 | [68] 0.962 | [69] 0.963 | [70] 0.979 | [71] 0.964
